# Laboratory results as given in PubChem BioAssay.
# A number with no mark means an inactive call. Calls of active or inactive are those of the source.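 Rule for the calls: active = thallium flux through the channel raised or lowered by more than 3 SD from vehicle-only wells, actives on both sides; inactive = the rest.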
# System: R275C/beta2Delta
# Assay: BK channel mutant inhibitors and activators – cell-based, U2OS BacMam, thallium flux, beta subunits, selectivity assay, profiling panel (AID 1259406);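 note: initial slope of Thallos dye fluorescence rise after thallium is added; log ratio against the mean of 0.3% DMSO vehicle wells on the same plate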
# Conditions: U2OS BacMam BK variants, at 30 µM
row,SMILES,log fold change Tl+ flux
1,O=[N+]([O-])c1ccc(N2CCSCC2)cc1O,-0.0453
2,O=S(=O)(Nc1cc(Cl)c(-n2cccc2)cc1Oc1ccc(Cl)cc1)c1ccc(Cl)cc1,-0.0256
3,COc1cccc(C(=O)Nc2cc(F)c(Br)cc2F)c1,-0.0756
4,CCCn1c(=O)c(Br)cn(-c2ccccc2C)c1=O,-0.00562
5,Cc1cc(C(=O)N2CCN(c3ncccc3C#N)CC2)no1,0.0483
6,FC(F)(F)c1ccc(-c2csc(C3(c4ccc(Cl)cc4Cl)CC3)n2)cc1,-0.00666
7,CCOC(=O)c1c[nH]n2c(=O)c3c(nc12)CCC3,0.00309
8,CN(C)C=Nc1cc(Cl)c(-n2cccc2)cc1Oc1ccc(Cl)cc1,-0.0155
9,Cc1cc2c(NC(=O)c3ccccc3C(=O)O)cccc2nn1,-0.00027
10,O=c1n(-c2ccccc2)c(=O)n2n1C1CCC2C1,0.00605
11,NC(Cc1ccc(OCc2ncc(C(F)(F)F)cc2Cl)cc1)=NOC(=O)c1ccccc1,0.000291
12,Cc1cc2c(cc1C)CSC(c1ccco1)SC2,0.055
13,Cn1c(C(=O)O)ccc1S(=O)(=O)N(Cc1ccccc1)Cc1ccccc1,0.0893 (active)
14,CCOC(=O)Cn1c(-c2c(Cl)cccc2Cl)noc1=O,0.0184
15,COC(=O)C(C#N)=C1NC(C)=NC(SC)=C1C#N,-0.0169
16,CS(=O)(=O)NNc1c(Cl)cc(Cl)cc1Cl,0.00102
17,Cc1cnc(N)c(C)n1,0.039
18,CC12CCC(c3c1nn(-c1ccccc1)c3C(F)(F)F)C2(C)C (stereo not given),0.0124
19,N#CC(NCc1ccccc1Cl)=C(C#N)NCc1c(F)cccc1Cl,-0.0733
20,O=S(=O)(NCc1ccc2c(c1)CCO2)c1cccs1,-0.0692

row,SMILES,log fold change Tl+ flux
1,Cc1ccc(S(=O)(=O)NC(=O)NCc2csc3ccc(Cl)cc23)cc1,0.193 (active)
2,CCSc1ccc(-c2noc(C(C)(C)C)n2)cn1,-0.0201
3,O=C(Nc1c(S(=O)(=O)c2ccccc2)csc1Br)c1ccccc1Cl,-0.0307
4,O=C(O)CCSc1ccc2ccccc2c1,-0.00975
5,Cc1ccc(S(=O)(=O)Oc2c(Cc3ccccc3)c(=O)n(C)c3ccccc23)cc1,-0.0097
6,O=C1CCC(=O)N1c1ccc(S(=O)(=O)NCCCN2CCN(Cc3ccccc3)CC2)cc1,-0.00414
7,CN1c2ccsc2C(=O)C(=NNc2cccc(C(F)(F)F)c2)S1(=O)=O,0.00493
8,Cc1cc(NS(=O)(=O)c2ccc(NC(=O)c3nccnc3C(=O)O)cc2)no1,-0.0352
9,Clc1ccc(-c2cnc(-c3ccc(Cl)cc3)o2)cc1,0.0163
10,Cn1c(SCCS(=O)(=O)c2ccc(OC(F)(F)F)cc2)nnc1C(F)(F)F,-0.0306
11,N#CC1=C(Nc2ccccc2Cl)SC(c2ccncc2)NC1=O (stereo not given),0.0222
12,COC(=O)c1c(S(=O)(=O)N2CCOCC2)c(C)n(C)c1C,0.108 (active)
13,Cc1ccc(-c2nc(N=CNOC(=O)c3ccc([N+](=O)[O-])cc3)sc2C)cc1Cl,0.13 (active)
14,CCCCCCCCCCCCSC(=S)Nc1ccc(Br)c(C)c1,-0.028
15,O=[N+]([O-])c1cnc(Sc2nccc(-c3cccnc3)n2)s1,-0.0186
16,COc1ccc(Oc2ccc([N+](=O)[O-])cc2C2=NC(=CN(C)C)C(=O)O2)cc1,-0.0321
17,Cc1c(Br)sc2sc(-c3ccnc(SCc4ccccc4)n3)c(C)c12,0.0157
18,NC1(C(=O)O)CCSCC1,0.0435
19,COc1ccc2c(OC(C)=O)coc2c1,0.012
20,CC1(C)CC(=O)C=C(NCCCCCCCCNC2=CC(=O)CC(C)(C)C2)C1,-0.0562

# System: R275C/beta4
# Assay: as above
# Conditions: U2OS BacMam BK variants, at 30 µM
row,SMILES,log fold change Tl+ flux
1,O=[N+]([O-])c1ccc(N2CCSCC2)cc1O,-0.0292
2,O=S(=O)(Nc1cc(Cl)c(-n2cccc2)cc1Oc1ccc(Cl)cc1)c1ccc(Cl)cc1,0.0232
3,COc1cccc(C(=O)Nc2cc(F)c(Br)cc2F)c1,-0.0731
4,CCCn1c(=O)c(Br)cn(-c2ccccc2C)c1=O,0.00534
5,Cc1cc(C(=O)N2CCN(c3ncccc3C#N)CC2)no1,0.00374
6,FC(F)(F)c1ccc(-c2csc(C3(c4ccc(Cl)cc4Cl)CC3)n2)cc1,0.0455
7,CCOC(=O)c1c[nH]n2c(=O)c3c(nc12)CCC3,0.0387
8,CN(C)C=Nc1cc(Cl)c(-n2cccc2)cc1Oc1ccc(Cl)cc1,-0.0061
9,Cc1cc2c(NC(=O)c3ccccc3C(=O)O)cccc2nn1,-0.0138
10,O=c1n(-c2ccccc2)c(=O)n2n1C1CCC2C1,-0.0283
11,NC(Cc1ccc(OCc2ncc(C(F)(F)F)cc2Cl)cc1)=NOC(=O)c1ccccc1,0.00465
12,Cc1cc2c(cc1C)CSC(c1ccco1)SC2,0.0187
13,Cn1c(C(=O)O)ccc1S(=O)(=O)N(Cc1ccccc1)Cc1ccccc1,0.11 (active)
14,CCOC(=O)Cn1c(-c2c(Cl)cccc2Cl)noc1=O,-0.018
15,COC(=O)C(C#N)=C1NC(C)=NC(SC)=C1C#N,-0.0352
16,CS(=O)(=O)NNc1c(Cl)cc(Cl)cc1Cl,0.0275
17,Cc1cnc(N)c(C)n1,-0.0212
18,CC12CCC(c3c1nn(-c1ccccc1)c3C(F)(F)F)C2(C)C (stereo not given),-0.0271
19,N#CC(NCc1ccccc1Cl)=C(C#N)NCc1c(F)cccc1Cl,-0.185 (active)
20,O=S(=O)(NCc1ccc2c(c1)CCO2)c1cccs1,-0.0665

row,SMILES,log fold change Tl+ flux
1,Cc1ccc(S(=O)(=O)NC(=O)NCc2csc3ccc(Cl)cc23)cc1,0.329 (active)
2,CCSc1ccc(-c2noc(C(C)(C)C)n2)cn1,0.031
3,O=C(Nc1c(S(=O)(=O)c2ccccc2)csc1Br)c1ccccc1Cl,0.00756
4,O=C(O)CCSc1ccc2ccccc2c1,-0.0121
5,Cc1ccc(S(=O)(=O)Oc2c(Cc3ccccc3)c(=O)n(C)c3ccccc23)cc1,-0.0625
6,O=C1CCC(=O)N1c1ccc(S(=O)(=O)NCCCN2CCN(Cc3ccccc3)CC2)cc1,-0.00195
7,CN1c2ccsc2C(=O)C(=NNc2cccc(C(F)(F)F)c2)S1(=O)=O,-0.00494
8,Cc1cc(NS(=O)(=O)c2ccc(NC(=O)c3nccnc3C(=O)O)cc2)no1,0.0165
9,Clc1ccc(-c2cnc(-c3ccc(Cl)cc3)o2)cc1,0.00237
10,Cn1c(SCCS(=O)(=O)c2ccc(OC(F)(F)F)cc2)nnc1C(F)(F)F,-0.0219
11,N#CC1=C(Nc2ccccc2Cl)SC(c2ccncc2)NC1=O (stereo not given),0.0286
12,COC(=O)c1c(S(=O)(=O)N2CCOCC2)c(C)n(C)c1C,0.0019
13,Cc1ccc(-c2nc(N=CNOC(=O)c3ccc([N+](=O)[O-])cc3)sc2C)cc1Cl,0.142 (active)
14,CCCCCCCCCCCCSC(=S)Nc1ccc(Br)c(C)c1,0.0416
15,O=[N+]([O-])c1cnc(Sc2nccc(-c3cccnc3)n2)s1,0.0146
16,COc1ccc(Oc2ccc([N+](=O)[O-])cc2C2=NC(=CN(C)C)C(=O)O2)cc1,-0.00628
17,Cc1c(Br)sc2sc(-c3ccnc(SCc4ccccc4)n3)c(C)c12,-0.00767
18,NC1(C(=O)O)CCSCC1,-0.00913
19,COc1ccc2c(OC(C)=O)coc2c1,0.0182
20,CC1(C)CC(=O)C=C(NCCCCCCCCNC2=CC(=O)CC(C)(C)C2)C1,-0.0723
